Compound activity from PubChem BioAssay.
A selection: hits, their analogues and other compounds. The true share with any hit is near 6.7%.
T cruzi growth-1 = blocks T. cruzi growth in NIH3T3 culture; T. cruzi beta-gal in NIH3T3, GalScreen luminescence, 90 h; inhibition, % at 8.34 µM; actives 5.9% (n = 77,000);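 active means mean inhibition above about 93%, with at least 55% of replicates each passing it, limit read from the data, passing the limit was not always enough; inconclusive means only one of those two conditions holds; inactive means neither condition holds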
C diff HTS = C. difficile growth inhibition. Clostridium difficile clinical isolate growth, OD600, 24 h; stronger effect = lower value. growth activity, negative = inhibition, % at 16 µg/mL (by protocol). actives 0.25% (n = 86,000). AID 1259249;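 active means mean growth activity at or below -80% and every replicate also at or below -80%; inconclusive means mean at or below -80% but some replicate above -80%; inactive means mean growth activity above -80%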;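 further: 0% = DMSO wells and -100% = levofloxacin 16 µg/mL wells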
Pf Dd2 inh = blocks growth of Plasmodium falciparum Dd2 parasites. activity change, % at 10 µM. P. falciparum Dd2 growth, SYBR Green, 72 h; stronger effect = lower value. actives 2.3% (n = 94,000); in the data active means activity change below about -80%; inconclusive means no clear call, values can overlap the other calls
T cruzi growth-2 = blocks T. cruzi growth in NIH3T3 host cells | shares compounds with T cruzi growth-1 | T. cruzi beta-gal in NIH3T3, GalScreen luminescence, 90 h | inhibition, % at 8.35 µM | actives 72% (n = 5,600) | AID 651739;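 active means mean replicate inhibition above about 95% and at least 55% of replicates individually reaching it, limit read from the data; inconclusive means only one of the two criteria is met; inactive means neither criterion is met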
T cruzi growth-3 = blocks T. cruzi growth in NIH3T3 host cells; shares compounds with T cruzi growth-1; T. cruzi beta-gal in NIH3T3, GalScreen luminescence, 90 h; inhibition, % at 2.09 µM; actives 21% (n = 5,600);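 active means mean inhibition above about 95%, with at least 55% of replicates also reaching it, limit read from the data; inconclusive means meets just one of the two conditions; inactive means meets neither condition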;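 further: plate controls were neutral control median for no effect and positive control median for full effect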
3T3 cytotox = NIH/3T3 (mouse) viability loss; NIH/3T3 viability, CellTiter-Glo ATP luminescence, 90 h; shares compounds with T cruzi growth-1; actives 14% (n = 5,600); cytotoxicity (signal decrease), % at 8.35 µM;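 active means mean signal decrease across replicates above about 35% based on untreated-well scatter, with enough replicates individually passing, limit read from the data; inconclusive means no rule stated though some were filed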;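 further: 0% = median of neutral control wells and 100% = median of positive control wells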
3T3 cytotox 2 = cytotoxicity in mouse NIH/3T3 fibroblasts; actives 56% (n = 5,600); NIH/3T3 viability, CellTiter-Glo ATP luminescence, 90 h; shares compounds with T cruzi growth-1; inhibition, % at 24.9 µM;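 active means mean loss of cell viability signal at or above a set limit, and enough replicates individually reaching it; inconclusive means meets only the mean limit or only the replicate share; inactive means meets neither condition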;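 further: 0% = median of neutral control wells and 100% = median of positive control wells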
An asterisk follows results filed as active; ! = not active in a repeat.

For COC(=O)[C@H]1[C@H](CO)[C@H]2Cn3c(ccc(-c4cccc(C(=O)N(C)C)c4)c3=O)[C@H]2N1CC1CC1 the results were T cruzi growth-1 44 and C diff HTS 2.
Cc1ccc(S(=O)(=O)N(C)C[C@H]2OCCCC[C@@H](C)Oc3ccc(NS(=O)(=O)c4cccs4)cc3C(=O)N([C@@H](C)CO)C[C@H]2C)cc1 was read as T cruzi growth-1 103*, Pf Dd2 inh -49, T cruzi growth-2 112*, T cruzi growth-3 63, 3T3 cytotox -10 and 3T3 cytotox 2 -18.
Cc1ccc(S(=O)(=O)N2CC[C@@H]3[C@H]2c2cc(C#Cc4ccccc4F)ccc2N[C@@H]3CO)cc1 was read as T cruzi growth-1 inconclusive, C diff HTS 46, Pf Dd2 inh -1, T cruzi growth-2 113*, T cruzi growth-3 110*, 3T3 cytotox 24 and 3T3 cytotox 2 inconclusive.
Screening CNC(=O)C[C@H]1CC[C@@H]2[C@H](COC[C@H](O)CN2C(=O)Nc2ccc(Cl)c(Cl)c2)O1 returned T cruzi growth-1 25, C diff HTS -7 and Pf Dd2 inh -12.
CO[C@H]1CN(C)C(=O)c2ccc(NC(=O)c3nc4ccccc4s3)cc2OC[C@@H](C)N(Cc2cccnc2)C[C@@H]1C was read as T cruzi growth-1 58, C diff HTS 0 and Pf Dd2 inh -35.
COc1ccc2c3c([nH]c2c1)[C@H](CO)N(Cc1ccccc1F)CC31CCN(C(=O)C2CCCC2)CC1 was read as C diff HTS -11 and Pf Dd2 inh -18.
Screening CC(C)(C)[S@@](=O)N1Cc2cc(C(=O)NC3CCCC3)nc(-c3cccc(Br)c3)c2[C@H]1CCO returned C diff HTS 3 and Pf Dd2 inh -65.
`N#Cc1ccc(-c2ccc3c(c2)[C@H]2[C@H](CCN2Cc2ccc4c(c2)OCO4)[C@H](CO)N3)cc1` gave T cruzi growth-1 inconclusive, C diff HTS -96*, Pf Dd2 inh -57, T cruzi growth-2 106*, T cruzi growth-3 69, 3T3 cytotox -6 and 3T3 cytotox 2 105*.
Screening COCC(=O)N1CCCCN2[C@H](CO)[C@@H](c3ccc(C#Cc4ccccc4)cc3)[C@H]2C1 returned T cruzi growth-1 36, C diff HTS -9 and Pf Dd2 inh 53.
For CC=Cc1ccc2n(c1=O)C[C@@H]1[C@@H](CO)[C@H](C(=O)N3CCCCC3)[C@H]2N1Cc1ccccn1 (mixture of isomers) the results were T cruzi growth-1 18 and C diff HTS -2.
C[C@H]1CN([C@@H](C)CO)S(=O)(=O)c2ccc(C3=CCCC3)cc2O[C@@H]1CN(C)C(=O)C1CCCCC1 was read as T cruzi growth-1 105*!, C diff HTS -10, Pf Dd2 inh -24, T cruzi growth-2 102*!, T cruzi growth-3 71, 3T3 cytotox -6 and 3T3 cytotox 2 57*!.
Screening COc1ccc(S(=O)(=O)Nc2ccc3c(c2)C(=O)N([C@@H](C)CO)C[C@@H](C)[C@@H](CN(C)C(=O)CCCN(C)C)OCCCC[C@H](C)O3)cc1 returned T cruzi growth-1 16, C diff HTS -4 and Pf Dd2 inh 31.
`C[C@@H]1CN([C@H](C)CO)C(=O)c2cc(N(C)C)ccc2O[C@@H](C)CCCCO[C@@H]1CN(C)Cc1ccc(C(F)(F)F)cc1` gave T cruzi growth-1 inconclusive, C diff HTS 28, Pf Dd2 inh -67, T cruzi growth-2 109*, T cruzi growth-3 88, 3T3 cytotox 18 and 3T3 cytotox 2 107*.
For CC(C)NC(=O)N[C@H]1CC[C@@H](CCNS(=O)(=O)c2ccc(F)cc2)O[C@@H]1CO the results were C diff HTS 3 and Pf Dd2 inh 7.
For COc1ccc2c3c(n(C)c2c1)[C@@H](CO)NCC31CCN(Cc2ccncc2)CC1 the results were C diff HTS 8 and Pf Dd2 inh -69.
C[C@@H]1CN([C@@H](C)CO)C(=O)c2cc(NC(=O)Nc3ccc4c(c3)OCO4)ccc2O[C@@H](C)CCCCO[C@@H]1CN(C)Cc1ccc(C(F)(F)F)cc1 was read as T cruzi growth-1 94 and Pf Dd2 inh -62.
CCC(=O)Nc1ccc2c(c1)OC[C@H](C)N(Cc1ccccn1)C[C@@H](C)[C@@H](OC)CN(C)C2=O was read as T cruzi growth-1 6 and Pf Dd2 inh -53.
`COc1ccc(NC(=O)Nc2cccc3c2O[C@H](CN(C)Cc2ccc(Cl)c(Cl)c2)[C@@H](C)CN([C@H](C)CO)C3=O)cc1` gave T cruzi growth-1 2, C diff HTS 5 and Pf Dd2 inh -28.
`CN(C)C(=O)c1ccc(-c2cccc(-c3nc(C(=O)NC4CCCC4)cc4c3[C@@H](CCO)N([S@](=O)C(C)(C)C)C4)c2)cc1` gave T cruzi growth-1 72 and Pf Dd2 inh -74.
`C[C@@H]1CN([C@@H](C)CO)S(=O)(=O)c2ccc(-c3ccc(C#N)cc3)cc2O[C@H]1CN(C)Cc1cccc(F)c1` gave C diff HTS 13 and Pf Dd2 inh -24.
Screening C[C@@H]1CCCCO[C@H](CN(C)C(=O)NC2CCCCC2)[C@H](C)CN([C@@H](C)CO)C(=O)c2cc(NS(=O)(=O)c3ccccc3)ccc2O1 returned T cruzi growth-1 102*, C diff HTS -2, Pf Dd2 inh -50, T cruzi growth-2 104*, T cruzi growth-3 43, 3T3 cytotox -3 and 3T3 cytotox 2 -6.
Screening Cc1noc(C)c1NC(=O)Nc1ccc2c(c1)C(=O)N([C@@H](C)CO)C[C@H](C)[C@@H](CN(C)C(=O)Nc1ccccc1)OCCCC[C@H](C)O2 returned T cruzi growth-1 5, C diff HTS 0 and Pf Dd2 inh -24.
Screening CN1CCN(C(=O)C[C@H]2CC[C@H]3[C@@H](COC[C@@H](O)CN3Cc3ccc(Oc4ccccc4)cc3)O2)CC1 returned T cruzi growth-1 54 and Pf Dd2 inh -1.
For O=C(CC1CC1)N1[C@H](CO)[C@H](c2ccccc2)C12CN(Cc1cc(F)ccc1F)C2 the results were C diff HTS 19 and Pf Dd2 inh -71.
`CCCNC(=O)N(C)C[C@H]1Oc2ncc(/C=C/c3ccccc3)cc2C(=O)N([C@H](C)CO)C[C@@H]1C` gave T cruzi growth-1 93, C diff HTS 2 and Pf Dd2 inh -47.
